Most compounds without a hit are left out; they make up all but 7.1% or so of the library.
SW480 rerep: inducers of DNA re-replication in SW480 colon cancer cells; 1.8% of 340,000 active; SW480 DNA re-replication, Hoechst DNA content imaging, 48 h; Potency, µM (highest dose often 46.1 µM), actives largely listed as activators; further: nearly all actives have a fitted effect of over 55% in size
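Cells (250 per well) received 23 nL compound or DMSO by pin tool and were kept 48 hr at 37 C, 5% CO2. Nuclei were then stained with Hoechst for 40 min and scanned for DNA content.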
p53 reactivation: restores transcriptional activity of mutant p53 | H1299 p53-A138V BP100-luciferase reporter, luminescence, 24 h | Potency, µM (top dose mostly 92.2 µM), most hits filed as activators | 0.063% of 320,000 active; further: nearly all actives have a fitted effect of over 45% in size
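H1299 (p53-null), stable ts p53-A138V + BP100-Luc; 1000 cells/well, Opti-MEM/10% FBS; cpd 4 pt, 1:5; 24 h, 37 deg C, 5% CO2; detection reagent 10 min RT; luminescence.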
ELG1 genotoxic: inducers of genotoxicity in HEK293T ELG1-luciferase cells; HEK293T ELG1-luciferase reporter, luminescence, 16 h; Potency, µM (top dose mostly 46 µM), most hits filed as activators; 1.3% of 330,000 active; AID 504466; further: nearly all actives have a fitted effect of over 60% in size
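Genotoxic stress is detected as increased luminescence from luciferase-tagged ELG1 in HEK293T cells, measured with ONE-Glo after a 16 hr treatment at 37 °C.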
MCF10A rerep: induces DNA re-replication in MCF 10a normal breast cells; MCF 10A DNA re-replication, Hoechst nuclear intensity, 48 h; Potency, µM (titrated, usually from 46.1 µM), usual class: activators; 2.9% of 350,000 active; AID 624296; further: nearly all actives have a fitted effect of over 50% in size
AT treatment: candidate therapy for ataxia-telangiectasia | 0.19% of 320,000 active | F2112 A-T fibroblasts, KAP-1 phosphorylation AlphaLISA; neocarzinostatin DNA damage 30 min before lysis | Potency, µM (doses to about 57.5 µM), usual class: activators | AID 485349; further: nearly all actives have a fitted effect of over 45% in size
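hTERT-immortalized A-T patient fibroblasts (F2112), 500 cells/well in OPTI-MEM, 1% FBS, got compounds for 60 min, then NCS for 30 min at 37C. Lysates were then assayed for phospho-KAP-1 by AlphaLISA (anti-pKAP1 donor, anti-KAP1 acceptor beads), 6 hr at 25C.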
ELG1 repair inh: blocks ELG1-dependent DNA repair in HEK293T cells. HEK293T ELG1-luciferase reporter, luminescence, 16 h; DNA damage induced by 5-fluorouridine. Potency, µM (highest dose often 46.1 µM), hits mostly inhibitors. 2.3% of 330,000 active; further: nearly all actives have a fitted effect of over 55% in size
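DMSO vehicle served as the neutral condition. Each well held 2,000 cells given 5-fluorouridine plus compound; after 16 hr at 37 °C/5% CO2, ONE-Glo was added and luciferase measured 30 min later.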
Numbers stand for hits; 0 = inactive; ? = inconclusive; - = no result shown; [ ] = remark or other dose. The call rests on the fitted dose curve; in most records, active means well fitted curve in the direction sought with a large enough effect; inconclusive means small, poorly fitted or top-dose-only effect, or another doubt; inactive means no such curve, though single readings can be large; an effect the other way counts as inactive or inconclusive.

SMILES | SW480 rerep | p53 reactivation | ELG1 genotoxic | MCF10A rerep | AT treatment | ELG1 repair inh
NNC(=O)c1oc2nc(-c3ccco3)cc(-c3ccco3)c2c1N | 0 | 0 | 0 | ? | 0 | ?
Cc1ccc(C(=O)NCC(=O)N2CCCC(C(F)(F)F)C2)s1 (stereo unspecified) | 0 | 0 | 0 | 0 | - | ?
O=S(Cc1ccc(Br)cc1)Cc1nnc(SCc2ccc(Br)cc2)n1-c1ccccc1 (stereo unspecified) | ? | 0 | 0 | 23µM | 0 | ?
CC(C)CCCNc1nc(N2CCOCC2)nc(N2CCOCC2)n1 | 0 | 0 | 0 | 0 | 0 | 10.3µM
COCc1nnc(NC(=O)c2cccc(NC(=O)c3ccccc3)c2)s1 | 0 | 0 | 0 | 0 | 0 | 0
CCOc1cccc2cc(-c3nc4ccc(C(=O)O)cc4[nH]3)c(=O)oc12 | - | - | - | - | 0 | -
CC(C)Oc1ccc(S(=O)(=O)N2CCCCC2)cc1NC(=O)C1CSC2(C)CCC(=O)N12 (stereo unspecified) | 0 | 0 | 0 | 0 | - | ?
COc1ccc(NC(=O)NNC(=O)COc2ccc([N+](=O)[O-])c(C)c2)cc1OC | 0 | 0 | 0 | 0 | 0 | 0
CC(C)Cc1ccc(CN2CCCC(NC(=O)c3ccnn3C)C2)cc1 (stereo unspecified) | 0 | 0 | 0 | 0 | 0 | 0
CCCN(CCC)CCNS(=O)(=O)c1ccc2c(c1)CCN2C(=O)C1CCC1 | 12µM | 0 | 0 | 2.6µM | 0 | 0
O=C(Nc1nc2ccccc2[nH]1)C1CC1 | 21µM | 0 | 0 | 18µM | 0 | 0
O=C(C1CCN(S(=O)(=O)c2ccc3c(c2)OCCO3)CC1)N1CCc2ccccc21 | 0 | 0 | 0 | 0 | 0 | 23µM
CCCCn1c(C)cc2c(c1=O)[C@H]1O[C@](CCCCN3C(=O)c4ccccc4C3=O)(Cc3ccccc31)O2 | - | - | - | - | 0[11.5 µM] | -
Cc1onc(C(=O)N2CCN(C(c3ccccc3)c3ccccc3)CC2)c1[N+](=O)[O-] | 4.11µM | 0 | 0 | 0 | 0 | ?
CCCN(CC(=O)Nc1ccccc1C)C(=O)C1CCN(c2ncnc3sc(C)c(C)c23)CC1 | 0 | 0 | 0 | ? | 0 | 9.2µM
Cc1ccccc1OCc1nnc(SCC(=O)Nc2ccc3c(c2)oc2ccccc23)n1C | 0 | 0 | ? | 0 | 0 | 0
COc1ccc(C(=O)COC(=O)C2COc3ccccc3O2)cc1F (stereo unspecified) | 0 | 0 | 0 | 0 | 0 | 0
NC(CCC(=O)N[C@@H](CS)C(=O)NCC(=O)O)C(=O)O (stereo partly specified) | 0 | - | - | 0 | - | -
COC1=CC(=O)C=C(OC)C1=O | 0 | - | - | ? | - | -
Cc1cc2cc(CN(CC3CCCO3)C(=S)Nc3ccccc3)c(=O)[nH]c2cc1C (stereo unspecified) | ? | 0 | 0 | 10µM | 0 | ?
Cc1c(C(=O)Nc2ccccn2)oc2c(Cl)cccc12 | 0 | 0 | 5.17µM | 0 | 0 | ?
Cc1cnc(NC(=O)CC(C)c2ccccc2)s1 (stereo unspecified) | 5.8µM | 0 | 0 | 10µM | 0 | ?
O=c1[nH]c2cc(Br)cnc2nc1/C=C(\O)c1ccc(F)cc1 | 0 | 0 | 0 | 7.3µM | 0 | 0
CC(NC(=O)C(NS(=O)(=O)c1cccc2nsnc12)C(C)C)c1ccccc1 (stereo unspecified) | 0 | 0 | 0 | 0 | 0 | 0
CC(C)NC(=S)N/N=C1\CCCCC1C1CCCCC1 (stereo unspecified) | ? | ? | 0 | 18.4µM | 0 | ?
SMILES | SW480 rerep | p53 reactivation | ELG1 genotoxic | MCF10A rerep | AT treatment | ELG1 repair inh
O=C(NCCc1ccccc1)c1cccnc1N1CCCCCC1 | 0 | 0 | 0 | 26µM | 0 | 0
N/C(=N\c1nc2ccccc2o1)NC(=O)c1cccc(Cl)c1 | 4.1µM | 0 | 0 | 0 | 0 | 0
CC(NC(=O)CSc1ccc(S(=O)(=O)N2CCOCC2)cn1)c1ccc(Cl)cc1Cl (stereo unspecified) | 0 | - | - | 0 | - | -
O=C(CCC(=O)N(CC(=O)NC1CCCCC1)Cc1cccs1)Nc1ccccn1 | 0 | 0 | 0 | 0 | 0 | 0
CCN(CC)c1ccc(/C=N/NC(=O)c2cnccn2)cc1 | ? | ? | 12µM | 2.3µM | 0 | ?
CN(C)c1ccc(/C=C/c2ccc3ccccc3n2)cc1 | 23.1µM | 0 | ? | 5.17µM | 0 | ?
O=C(COC(=O)C1CCN(c2ccc(C(F)(F)F)cn2)CC1)NCc1ccc(F)cc1 | 0 | 0 | 0 | ? | 0 | 0
CCOC(=O)C1=C(CSc2nc(-c3ccccc3)ccc2C#N)OC(N)=C(C#N)C1c1cccnc1 (stereo unspecified) | ? | 0 | ? | ? | - | ?
Cc1cccc(N2CCN(C(=O)C3CCN(c4nnc(-n5cccc5)s4)CC3)CC2C)c1 (stereo unspecified) | 0 | 0 | 0 | 0 | 0 | ?
CCCCNc1nnc(SCC(=O)N2CCN(S(=O)(=O)c3ccc4ccccc4c3)CC2)s1 | 0 | 0 | 0 | 0 | 0 | 23µM
Clc1ccc(-c2cn3ccccc3n2)cc1 | 0 | 0 | ? | 0 | 0 | ?
CCCCCc1ccc(OCCOCCn2c[n+](C)c3ccccc32)c(CCCCC)c1 | ? | 0 | 0 | ? | 0 | 7.3µM
Cc1cc(-c2nc3ncccc3o2)ccc1NC(=O)c1ccc([N+](=O)[O-])o1 | 0 | - | - | ? | - | -
COc1ccc(C2CC(C(F)(F)F)n3nc(C(=O)NCc4cn(C)nc4C)c(Cl)c3N2)cc1 (stereo unspecified) | 0 | 0 | 0 | 0 | 0 | 23.1µM
Cc1cc(C)c(S(=O)(=O)/N=C2\C=C(NS(=O)(=O)c3ccccc3)C(=O)c3ccccc32)c(C)c1 | 0 | 0 | 0 | 0 | 0 | 0
CCOc1ccccc1Nc1nnc(SCC(=O)Nc2cccc(S(=O)(=O)NC3=NCCCCC3)c2)s1 | 0 | 0 | 0 | 0 | 0 | 18.4µM
Cc1ccc(S(=O)(=O)N(C)CC(=O)N2CC(C)OC(C)C2)cc1 (stereo unspecified) | 0 | 0 | 0 | 0 | 0 | 0
CCN(CC)c1ccc(/C=N/Nc2nc(C)cc(C)n2)cc1 | 18µM | 0 | 0 | ? | 0 | ?
CCCCn1c(SCC(=O)NNC(=O)c2ccccc2)n[nH]c1=O | 0 | 0 | 0 | 0 | ? | 0
CC(C)(C)[C@H]1C=C(C(N)=O)O[C@@H](OCc2ccc(CO)cc2)C1 | 0 | 0 | 0 | 0 | 0 | ?
Cc1ccccc1C(=O)N1CCN(c2ccc(NC(=O)c3ccc4c(c3)OCO4)cc2)CC1 | 0 | 0 | 0 | ? | 0 | 5.8µM
N#C/C(=C\c1ccc(OCc2ccc(F)cc2)cc1)C(=O)Nc1cccc(C(=O)O)c1 | 0 | ? | ? | 0 | 0 | ?
COc1cc(C(=O)OCC(=O)N2CCCCC2C)cc(NC(=O)c2cccs2)c1OC (stereo unspecified) | 0 | 0 | 0 | 0 | 0 | 18.3µM
O=C(Nc1ccccn1)c1nc(-c2ccccc2)n(-c2ccccc2)n1 | 0 | 0 | 0 | 0 | - | ?
COc1ccc(CN(CCC(c2ccccc2)c2ccc(OC(C)C)cc2)C(=O)CCl)cc1OC (stereo unspecified) | 3.66µM | 0 | 0 | 4.61µM | 0 | ?
O=C(/C=C/Nc1ccc(F)cc1F)c1ccco1 | ? | 0 | 0.46µM | ? | 0 | ?

Screening data (PubChem BioAssay)
